# In PubChem BioAssay (NCATS):
# Inconclusive results are not listed. Values without a mark were called inactive. Active and inactive are the calls of the source. Calls come from the whole dose curve; as a rule, active = well fitted cell-killing curve with a large enough effect; inconclusive = small, poorly fitted or top-dose-only effect; inactive = no such curve, though single readings can be large or run the other way.
# Test: qHTS of pediatric cancer cell lines to identify multiple opportunities for drug repurposing: Primary screen for SJ-GBM2 cells (AID 1347091);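 for activity change, negative = cytotoxic: plate controls were DMSO neutral control for no effect and bortezomib for full effect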
# Conditions: SJ-GBM2 viability, CellTiter-Glo luminescence, 48 h; series mostly up to 46 µM; activity change, negative = cytotoxic: at the top concentration
# Outline: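 Viability measured as metabolically active cells via CellTiter-Glo luminescence following 48 hours of compound exposure, 11-point dilutions in confirmatory testing. 500-1,000 cells/well plated 5 hours before dosing; controls were DMSO and 2.3 µM bortezomib.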
# Potency is the fitted concentration of half-maximal effect.
Compound,"activity change, negative = cytotoxic",Potency
CCN(CC)CCNC(=O)COc1ccc(Cl)cc1,12.6%,
Cc1onc(-c2c(Cl)cccc2Cl)c1C(=O)N[C@@H]1C(=O)N2[C@@H]1SC(C)(C)[C@@H]2C(=O)O,-0.183%,
CC(C)(C)NC(=O)[C@@H]1CN(Cc2cccnc2)CCN1C[C@@H](O)C[C@@H](Cc1ccccc1)C(=O)N[C@H]1c2ccccc2C[C@H]1O,16.7%,
C=CCc1ccc(O)c(OC)c1,11.3%,
NCCc1ccn[nH]1,2.26%,
OC[C@H]1O[C@H](O[C@]2(CCl)O[C@H](CCl)[C@@H](O)[C@@H]2O)[C@H](O)[C@@H](O)[C@H]1Cl,16.4%,
COc1c2occc2c(OC)c2c(=O)cc(C)oc12,16.1%,
COc1cc2c(cc1OC)[C@@H]1CC(=O)[C@@H](CC(C)C)CN1CC2,26.4%,
C[C@H](CCC(=O)O)[C@H]1CC[C@H]2[C@@H]3C(=O)C[C@@H]4CC(=O)CC[C@]4(C)[C@H]3CC(=O)[C@]12C,19.5%,
C[C@@H]1C[C@H]2[C@@H]3CCC4=CC(=O)C=C[C@]4(C)[C@@]3(F)[C@@H](O)C[C@]2(C)[C@H]1C(=O)CO,-9.14%,
CN(C)CC/C=C1/c2ccccc2COc2ccc(CC(=O)O)cc21,11.2%,
C/C=C/c1ccc(OC)cc1,27.4%,
CN=C(NC#N)Nc1ccc(C2=NNC(=O)CC2C)cc1 (stereo unspecified),-5.04%,
CCC(C(=O)OCCN(CC)CC)c1ccccc1 (stereo unspecified),12.4%,
CC(=O)Oc1ccc(C(=C2CCCCC2)c2ccc(OC(C)=O)cc2)cc1,9.02%,
O=C(Nc1ccc(Cl)c(Cl)c1)C1CC1,-4%,
CCC(=O)c1c(O)cc(O)cc1O,-4.8%,
Cc1cccn2c(=O)c(-c3nnn[nH]3)cnc12,10.9% [at 16.1 µM],

Compound,"activity change, negative = cytotoxic",Potency
CC1(C)O[C@@H]2C[C@H]3[C@@H]4C[C@H](F)C5=CC(=O)CC[C@]5(C)[C@H]4[C@@H](O)C[C@]3(C)[C@]2(C(=O)CO)O1,11.6%,
C[C@]12CC[C@H]3[C@@H](CCC4=CC(=O)CC[C@@]43C)[C@@H]1CC[C@@H]2C(=O)CO,-11.7%,
Cc1c(C(N)=O)cc([N+](=O)[O-])cc1[N+](=O)[O-],-14.2%,
Cc1c(C(C)C)c(=O)n(-c2ccccc2)n1C,23.9%,
CC(=O)OCC(=O)[C@@]1(O)[C@H](C)C[C@H]2[C@@H]3CCC4=CC(=O)C=C[C@]4(C)[C@@]3(F)[C@@H](O)C[C@@]21C,7.83%,
OCc1ccccc1O,29.4%,
CCN1CCCC1=O,8.94%,
OC[C@H]1O[C@@H](n2cnc3c(=S)nc[nH]c32)[C@H](O)[C@@H]1O,,3.76 µM (active)
CCOC(=O)c1cccc(N)c1,13.2%,
CC(=O)[C@H]1CC[C@H]2[C@@H]3C[C@H](C)C4=CC(=O)CC[C@]4(C)[C@H]3[C@@H](O)C[C@]12C,1.82%,
NCCCC[C@H](N[C@@H](CCc1ccccc1)C(=O)O)C(=O)N1CCC[C@H]1C(=O)O,18.6%,
Cc1cc(O)c(C(C)C)cc1Cl,25.2%,
COc1cc(/C=C/C(=O)O[C@H]2CC[C@]34C[C@]35CC[C@]3(C)[C@@H]([C@H](C)CCC=C(C)C)CC[C@@]3(C)[C@@H]5CC[C@H]4C2(C)C)ccc1O,19.3%,
CC1(C)O[C@@H]2C[C@H]3[C@@H]4CCC5=CC(=O)CC[C@]5(C)[C@@]4(F)[C@@H](O)C[C@]3(C)[C@]2(C(=O)CCl)O1,0.219%,
Nc1ccc(C(=O)O)cc1,25.3%,
CN1CCN(C(c2ccccc2)c2ccccc2)CC1,0.845%,
CC1(C)O[C@@H]2C[C@H]3[C@@H]4C[C@H](F)C5=CC(=O)C=C[C@]5(C)[C@H]4[C@@H](O)C[C@]3(C)[C@]2(C(=O)CO)O1,-1.32%,
Nc1nc2ncc(CNc3ccc(C(=O)N[C@@H](CCC(=O)O)C(=O)O)cc3)nc2c(=O)[nH]1,19.8%,
